High-throughput results (PubChem)
KAT2A inh = qHTS Assay for Inhibitors of GCN5L2. AID 504327, 2011. GCN5L2 HAT assay, ThioGlo1 CoA-SH fluorescence. hit rate 0.21% among 390,000. Histone acetyltransferase KAT2A (Homo sapiens), Q92830. Potency, µM (highest dose often 58.9 µM), usual class: inhibitors
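Enzyme at 20nM final was mixed with library compounds for 15 min at room temperature. Peptide H3(1-25) at 75uM, acetyl-CoA at 70uM and ThioGlo1 at 50uM were then added. Plates were read immediately and after 20 min (Ex340nm/Em540nm).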
BAZ2B inh = qHTS Assay for Inhibitors of BAZ2B | Bromodomain adjacent to zinc finger domain protein 2B (Homo sapiens), Q9UIF8 | AlphaScreen BAZ2B-H3K14Ac peptide displacement | Potency, µM (top dose mostly 114 µM), usual class: inhibitors | hit rate 4.4% among 360,000 | AID 504333, 2011; further: nearly all actives have a fitted effect of over 60% in size
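Inhibition is scored as reduced AlphaScreen emission. The BAZ2B/b-H3(5-23)K14Ac complex (50 nM each) in PBS pH 7.4, 0.01% Tween-20 meets compound (up to 110 uM) for 30 min at RT before bead addition.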
PLK1 PBD block = qHTS for Inhibitors of PLK1-PDB (polo-like kinase 1 - polo-box domain): Primary Screen; AID 720504, 2013; Plk1 PBD binding of FITC phosphopeptide, fluorescence polarization; hit rate 2.8% among 360,000; Potency, µM, hits mostly inhibitors; Serine/threonine-protein kinase PLK1 (Homo sapiens), P53350; further: series mostly up to about 57 µM; nearly all actives have a fitted effect of over 65% in size
PI5P4K alpha inh = qHTS for Inhibitors of phosphatidylinositol 5-phosphate 4-kinase (PI5P4K); Phosphatidylinositol 5-phosphate 4-kinase type-2 alpha (Homo sapiens), P48426; max response, %; PI5P4Kalpha enzyme, ADP-Glo luminescence, 60 min; stronger effect = lower value; AID 652105, 2013; hit rate 1.2% among 330,000; active means max response of -50% or lower; inconclusive means between -30% and -50%; inactive means -30% or higher; further: value at the top dose of about 77 µM
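ADP-Glo luminescence end-point read after a 60 min room-temperature kinase reaction of PI5P4Kalpha plus substrate, initiated with ATP at 5 microM final. Buffer: 0.038 M HEPES pH 7.4, EGTA, 0.1% CHAPS, 5% DMSO.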
HP1b binding inh = HTS for Inhibitors of HP1-beta Chromodomain Interactions with Methylated Histone Tails. Chromobox protein homolog 1 (Homo sapiens), P83916. AlphaScreen HP1-beta / biotin-H3K9me3 peptide binding. Potency, µM (series often up to 114 µM), hits mostly inhibitors. hit rate 0.56% among 390,000. AID 540317, 2011; further: nearly all actives have a fitted effect of over 70% in size
Target sequence (P83916 whole entry, looked up): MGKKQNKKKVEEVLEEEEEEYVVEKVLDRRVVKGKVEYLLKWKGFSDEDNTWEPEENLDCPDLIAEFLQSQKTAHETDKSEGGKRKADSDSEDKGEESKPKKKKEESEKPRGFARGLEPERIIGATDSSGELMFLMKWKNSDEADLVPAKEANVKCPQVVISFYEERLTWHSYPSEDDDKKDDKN
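Compound inhibition of the preformed complex between 50 nM HP1-beta and 50 nM biotinylated H3K9me3 peptide was read by AlphaScreen. Buffer was PBS pH 7.4 with 0.01% Tween-20. Incubations ran 30 min at room temperature, with 10 ug/mL donor/acceptor beads.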
JMJD2A Tudor inh = qHTS Assay for Inhibitors of JMJD2A-Tudor Domain; Lysine-specific demethylase 4A (Homo sapiens), O75164; AlphaScreen JMJD2A-Tudor / H3K4me3 peptide binding; Potency, µM (titrated, usually from 114 µM), usual class: inhibitors; hit rate 4.4% among 390,000; AID 504339, 2011; further: nearly all actives have a fitted effect of over 50% in size
JMJD2E inh-1 = Inhibitors of Human Jumonji Domain Containing 2E (JMJD2E): 8HQs - Round 1. shares compounds with BAZ2B inh. Potency, µM (highest dose often 57 µM), most hits filed as inhibitors. hit rate 89% among 130. JMJD2E demethylase, FDH-coupled NADH fluorescence
JMJD2E inh-2 = Confirmation qHTS Assay for Inhibitors of Human Jumonji Domain Containing 2E (JMJD2E); shares compounds with JMJD2A Tudor inh; Recombinant JMJD2E, FDH-coupled NADH fluorescence (FDH is formaldehyde dehydrogenase); Potency, µM (titrated, usually from 56.8 µM), hits mostly inhibitors; hit rate 93% among 140
FDH counter = Counterscreen for JMJD2E Inhibitors: qHTS Assay for Inhibitors of Formaldehyde Dehydrogenase (FDH); shares compounds with JMJD2A Tudor inh; FDH enzyme assay, NADH fluorescence kinetic; Potency, µM (highest dose often 56.7 µM), hits mostly inhibitors; hit rate 10% among 140; AID 2680, 2010
Target sequence (P46154 whole entry, looked up): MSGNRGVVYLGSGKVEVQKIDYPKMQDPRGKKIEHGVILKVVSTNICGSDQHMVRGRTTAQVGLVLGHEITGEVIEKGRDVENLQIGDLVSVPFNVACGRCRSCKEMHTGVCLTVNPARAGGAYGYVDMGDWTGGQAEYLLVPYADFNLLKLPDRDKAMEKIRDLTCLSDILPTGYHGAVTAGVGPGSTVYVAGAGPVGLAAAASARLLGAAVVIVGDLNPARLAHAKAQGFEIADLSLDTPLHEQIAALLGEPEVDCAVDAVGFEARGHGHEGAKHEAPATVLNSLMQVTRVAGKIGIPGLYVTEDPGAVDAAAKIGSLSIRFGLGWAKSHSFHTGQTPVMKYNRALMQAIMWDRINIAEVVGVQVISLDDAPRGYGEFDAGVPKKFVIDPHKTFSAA
JMJD2E MS inh = MALDI-TOF-MS Assay for Inhibitors of Human Jumonji Domain Containing 2E (JMJD2E) | hit rate 90% among 45 | recombinant JMJD2E demethylation, MALDI-TOF-MS | AID 2688, 2010 | shares compounds with JMJD2A Tudor inh | Potency, µM, hits mostly inhibitors;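 active means compounds whose IC50 for blocking JMJD2E demethylation is below 100 µM; inconclusive means dose dependent effect but IC50 above 100 µM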
Large screens that a line does not name were inactive (follow-up assays come after a bar, where shown). Sampled rows, rich in hits. Any-hit rate of the full collection: about 7%. Unless noted, the call rests on the fitted dose curve; in most records, active means well fitted curve in the direction sought with a large enough effect; inconclusive means small, poorly fitted or top-dose-only effect, or another doubt; inactive means no such curve, though single readings can be large; an effect the other way counts as inactive or inconclusive.

COc1ccc(NC(=O)C2(C)CCN2CC2CCCCC2)cc1OC (centres undefined)	none (no result: KAT2A inh, BAZ2B inh, HP1b binding inh, JMJD2A Tudor inh)
O=S(=O)(NCc1ccccc1)c1ccc(O)c2ncccc12	none (no result: KAT2A inh, BAZ2B inh, PLK1 PBD block, PI5P4K alpha inh, HP1b binding inh, JMJD2A Tudor inh) | JMJD2E inh-1 32µM | JMJD2E inh-2 23µM | FDH counter inactive
CCN(CC)S(=O)(=O)c1ccc(NC(=O)CCC2CCCCC2)cc1	none
CC(=O)OCC#CCSc1nnc(-c2cccc(Br)c2)o1	none (no result: PLK1 PBD block, PI5P4K alpha inh)
O=S(=O)(c1ccc(O)c2ncccc12)N1CCCCC1	none (no result: KAT2A inh, BAZ2B inh, PLK1 PBD block, PI5P4K alpha inh, HP1b binding inh, JMJD2A Tudor inh) | JMJD2E inh-1 18µM | JMJD2E inh-2 18µM | FDH counter inactive
CCC1=Nc2cc(C(=O)NC3CCCC3)ccc2Sc2ccc(Cl)cc21	none (no result: PLK1 PBD block, PI5P4K alpha inh)
Oc1ccc(COC2CCCC2)c2cccnc12	BAZ2B inh 13µM (no result: PLK1 PBD block, PI5P4K alpha inh, HP1b binding inh, JMJD2A Tudor inh) | JMJD2E inh-1 6.3µM | JMJD2E inh-2 6.3µM | FDH counter inactive
CCN(CC)CCn1c(O)c(N=O)c2ccccc21	none (no result: PI5P4K alpha inh)
Oc1ccc(/C=C/c2ccccc2F)c2cccnc12	JMJD2A Tudor inh inconclusive (no result: KAT2A inh, BAZ2B inh, PLK1 PBD block, PI5P4K alpha inh, HP1b binding inh) | JMJD2E inh-1 11µM | JMJD2E inh-2 5.8µM | FDH counter inactive | JMJD2E MS inh 37
Oc1ccc(/C=C/c2ccccc2)c2cccnc12	JMJD2A Tudor inh inconclusive (no result: KAT2A inh, BAZ2B inh, PLK1 PBD block, PI5P4K alpha inh, HP1b binding inh) | JMJD2E inh-1 10µM | JMJD2E inh-2 4.1µM | FDH counter inactive | JMJD2E MS inh 24
NC(=O)c1ccnc2c(O)cccc12	BAZ2B inh 1.8µM, JMJD2A Tudor inh 22µM (no result: PLK1 PBD block, PI5P4K alpha inh) | JMJD2E inh-1 3.2µM | JMJD2E inh-2 inconclusive | FDH counter inactive
CN1CCN(C2CCN(Cc3ccc(O)c4ncccc34)CC2)CC1	BAZ2B inh 8.9µM, JMJD2A Tudor inh 45µM (no result: PLK1 PBD block, PI5P4K alpha inh) | JMJD2E inh-1 3.2µM | JMJD2E inh-2 3.2µM | FDH counter inactive
Oc1cccc2c(-c3nn[nH]n3)ccnc12	BAZ2B inh 3.2µM, JMJD2A Tudor inh 13µM (no result: PLK1 PBD block, PI5P4K alpha inh) | JMJD2E inh-1 18µM | JMJD2E inh-2 10µM | FDH counter inactive | JMJD2E MS inh 18
CC1=CC2C(C3C=CC2(C)C(=O)C3(C)O)C(C)(O)C1=O (centres undefined)	none (no result: KAT2A inh, BAZ2B inh)
COC(=O)c1ccc(O)c2ncccc12	none (no result: KAT2A inh, BAZ2B inh, PLK1 PBD block, PI5P4K alpha inh, HP1b binding inh, JMJD2A Tudor inh) | JMJD2E inh-1 20µM | JMJD2E inh-2 20µM | FDH counter inactive
COCCNC(=O)C(c1ccccc1F)N(C(=O)C(=O)NC1CCCC1)C1CCCCC1 (centres undefined)	none
Cc1ccc(NCc2ccc(O)c3ncccc23)c(F)c1	JMJD2A Tudor inh 18µM (no result: KAT2A inh, BAZ2B inh, PLK1 PBD block, PI5P4K alpha inh, HP1b binding inh) | JMJD2E inh-1 0.71µM | JMJD2E inh-2 8.1µM | FDH counter inactive | JMJD2E MS inh 11
COC(=O)/C=C1\N/C(=N\c2nc(C)cc(C)n2)N(c2ccccc2)C1=O	none
O=S(=O)(Nc1ccccc1F)c1ccc(O)c2ncccc12	none (no result: KAT2A inh, BAZ2B inh, PLK1 PBD block, PI5P4K alpha inh, HP1b binding inh, JMJD2A Tudor inh) | JMJD2E inh-1 29µM | JMJD2E inh-2 13µM | FDH counter inactive
Oc1c(C(Nc2ccccn2)c2ccccn2)ccc2cccnc12 (centres undefined)	none
Cc1ccnc(NCc2c(O)ccc3ccccc23)c1	BAZ2B inh inconclusive, PLK1 PBD block inconclusive
CN1CCN(Cc2cc(COCc3ccccc3)c3cccnc3c2O)CC1	BAZ2B inh 10µM, JMJD2A Tudor inh 18µM | JMJD2E inh-1 6.3µM | JMJD2E inh-2 6.3µM | FDH counter inactive
O=C(N/N=C/c1cc(Br)c(O)c(Br)c1)C1CC1	PI5P4K alpha inh inconclusive
Cc1nn(C)c(C)c1CCNC(=O)Nc1ccccc1C(F)(F)F	none (no result: PLK1 PBD block, PI5P4K alpha inh)
Oc1ccc(COc2cccc3ccccc23)c2cccnc12	BAZ2B inh 56µM (no result: PLK1 PBD block, PI5P4K alpha inh, HP1b binding inh, JMJD2A Tudor inh) | JMJD2E inh-1 10µM | JMJD2E inh-2 10µM | FDH counter inactive
O=S(=O)(Nc1ccccc1)c1ccc(O)c2ncccc12	none (no result: KAT2A inh, BAZ2B inh, PLK1 PBD block, PI5P4K alpha inh, HP1b binding inh, JMJD2A Tudor inh) | JMJD2E inh-1 9.1µM | JMJD2E inh-2 9.1µM | FDH counter inactive
Oc1ccc(CNc2ccc(C(F)(F)F)cc2F)c2cccnc12	JMJD2A Tudor inh 50µM (no result: KAT2A inh, BAZ2B inh, PLK1 PBD block, PI5P4K alpha inh, HP1b binding inh) | JMJD2E inh-1 2.2µM | JMJD2E inh-2 2.2µM | FDH counter inactive | JMJD2E MS inh 20
COc1ccccc1/C=C/C=N/n1c(-c2ccccc2)n[nH]c1=S	PLK1 PBD block inconclusive
Cc1ccc(CN2CCC(CO)(CC3CCCCO3)CC2)o1 (centres undefined)	none
O=C(COC(=O)c1ccc2ncsc2c1)Nc1ccccc1Br	none
